Inconclusive results are not listed. For part of these data: Results with a measured potency or affinity are listed apart. Activity calls are given as the source filed them. Cut-off read from the data, not from the text of the source: active = fluorescence slope change above about 50%; inconclusive = mostly about 31% to 49%; inactive = weaker than that.

Experiment [1] concerns the target ATP-dependent translocase ABCB1 (Homo sapiens) (UniProt P08183). Nature of the experiment: MDR1 (ABCB1) efflux transporter inhibition, cell-based (AID 377). As to conditions: MDR1-expressing cells, fluorescent substrate accumulation slope; stronger effect = higher value; concentration not given here.
The nature of experiment [2]: polyglutamine-triggered caspase-3 activation inhibitors, cell-based (AID 1583). As to conditions: polyglutamine-induced caspase-3 activation, cell assay; stronger effect = higher value;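 tested at 10 µM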.
The nature of experiment [3]: suppressors of polyQ aggregation in yeast, 75Q-TubU reporter (AID 1593). As to conditions: Yeast 75Q polyglutamine aggregation reporter.
Experiment [4] in a line: rescue of polyQ-huntingtin neuronal dysfunction in worms, whole organism, C. elegans mechanosensory neurons, N-terminal huntingtin (AID 1599). As to conditions: touch response, stronger effect = higher value.
Experiment [5] in a line: inhibitors of mitochondrial cytochrome c release, biochemical, purified mitochondria (AID 1603).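 Note: mouse liver mitochondria challenged with calcium chloride; signal normalized to the plate average as 100%.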 As to conditions: stronger effect = lower value.
Experiment [6] in a line: inhibitors of polyQ protein aggregation (AID 1604). Particulars: polyglutamine-induced protein aggregation inhibition assay; stronger effect = higher value; tested at 2.5 µM.

Chain of ATP-dependent translocase ABCB1 (Homo sapiens) (P08183 whole entry, looked up): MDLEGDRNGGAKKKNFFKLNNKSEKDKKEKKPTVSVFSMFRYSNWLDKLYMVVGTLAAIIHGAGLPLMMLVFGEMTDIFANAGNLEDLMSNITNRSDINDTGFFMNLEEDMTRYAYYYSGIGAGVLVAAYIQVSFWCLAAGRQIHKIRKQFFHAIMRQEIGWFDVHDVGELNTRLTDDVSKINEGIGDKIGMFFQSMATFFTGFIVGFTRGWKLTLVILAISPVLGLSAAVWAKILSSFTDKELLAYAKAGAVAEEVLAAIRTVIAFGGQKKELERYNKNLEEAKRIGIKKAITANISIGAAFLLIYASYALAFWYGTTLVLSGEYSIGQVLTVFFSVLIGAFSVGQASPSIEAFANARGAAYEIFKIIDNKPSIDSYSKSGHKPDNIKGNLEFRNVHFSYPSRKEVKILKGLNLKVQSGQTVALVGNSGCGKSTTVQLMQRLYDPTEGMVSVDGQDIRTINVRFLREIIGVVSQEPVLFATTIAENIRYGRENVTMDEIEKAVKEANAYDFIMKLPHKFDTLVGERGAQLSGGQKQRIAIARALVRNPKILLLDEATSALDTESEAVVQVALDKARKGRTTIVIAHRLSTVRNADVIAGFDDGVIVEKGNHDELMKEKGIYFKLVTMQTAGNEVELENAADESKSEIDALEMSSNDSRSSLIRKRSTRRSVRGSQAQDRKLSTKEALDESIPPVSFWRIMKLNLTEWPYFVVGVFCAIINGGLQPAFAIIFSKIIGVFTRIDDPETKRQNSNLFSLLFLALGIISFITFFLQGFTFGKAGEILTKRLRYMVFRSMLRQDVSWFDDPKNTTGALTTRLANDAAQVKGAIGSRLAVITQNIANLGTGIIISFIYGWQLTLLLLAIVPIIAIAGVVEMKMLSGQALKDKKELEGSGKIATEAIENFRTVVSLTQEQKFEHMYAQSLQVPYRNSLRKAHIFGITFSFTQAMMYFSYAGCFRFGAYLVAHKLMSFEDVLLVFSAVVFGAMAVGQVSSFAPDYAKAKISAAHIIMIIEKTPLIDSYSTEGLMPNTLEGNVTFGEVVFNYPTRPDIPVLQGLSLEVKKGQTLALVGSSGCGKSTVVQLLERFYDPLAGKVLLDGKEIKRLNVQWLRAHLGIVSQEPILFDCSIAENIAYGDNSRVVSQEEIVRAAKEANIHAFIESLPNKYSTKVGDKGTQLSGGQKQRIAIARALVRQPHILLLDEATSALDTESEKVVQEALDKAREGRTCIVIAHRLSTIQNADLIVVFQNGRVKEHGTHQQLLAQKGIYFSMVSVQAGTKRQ

Turning to `O=C(O)CCC(=O)c1ccc(-c2ccccc2)cc1`, the fluorescence slope change in experiment [1] is 81% (active). Further, the inhibition (in general, the change of the read-out against control, counted positive when it falls) in experiment [2] amounted to 1.96%. In experiment [3], this molecule yielded a score of -0.44. The rescue above control in experiment [4] worked out at 4.61. Besides, the cytochrome c release ratio in experiment [5] was 1. In addition, the inhibition of aggregation in experiment [6] worked out at 18.2%.

As to `CS(=O)(=O)Nc1ccc([N+](=O)[O-])cc1Oc1ccccc1`, the fluorescence slope change in experiment [1] is 50.2% (active). For the same molecule, in experiment [2], the inhibition is 6.83%. Also, in experiment [3], the score amounted to 0.85. Further, the rescue above control in experiment [4] stood at 3.29. Further, the cytochrome c release ratio in experiment [5] came to 3.47. In experiment [6], this molecule returned an inhibition of aggregation of 42.5%.

`CC[C@]12CCCN3CCc4c(n(c5ccccc45)[C@@](O)(C(=O)OC)C1)[C@@H]32`: the fluorescence slope change in experiment [1] was 8.1% (inactive).

On to `CC1(C)OC(=O)NC1=O`, for which the fluorescence slope change in experiment [1] was 19.4% (inactive). Further, the inhibition in experiment [2] was -3.41%. In experiment [3], this molecule registered a score of 1.47. Also, the rescue above control in experiment [4] turned out to be 14.1. Besides, in experiment [5], the cytochrome c release ratio came to 0.85. For the same molecule, the inhibition of aggregation in experiment [6] is 33.3%.

In the case of `CCCCOc1ccc(OCCCN2CCOCC2)cc1`, in experiment [1], the fluorescence slope change is 29.5% (inactive). Besides, the inhibition in experiment [2] worked out at 9.28%. This molecule had a score in experiment [3] of 1.09. Besides, in experiment [4], the rescue above control was 8.67. Besides, in experiment [5], the cytochrome c release ratio stood at 0.73. The same molecule came in with an inhibition of aggregation in experiment [6] of 65%.

Regarding `Cc1cc(O)cc(C)c1Cl`, the inhibition in experiment [2] was found to be 0.93%. This molecule gave a score in experiment [3] of 0.53. For the same molecule, the cytochrome c release ratio in experiment [5] was determined as 5.53. For the same molecule, in experiment [6], the inhibition of aggregation was found to be 81.6%.

Consider `CCCCC(CC)CN=C(N)NC(N)=NCCCCCCN=C(N)NC(N)=NCC(CC)CCCC` (stereo not given), for which the fluorescence slope change in experiment [1] is 152% (active). Further, in experiment [3], the score is -1.46. This molecule yielded a rescue above control in experiment [4] of 0. Also, in experiment [5], the cytochrome c release ratio was determined as 26.4. This molecule also gave an inhibition of aggregation in experiment [6] of 88%.

Take `CC(C)NNC(=O)c1ccncc1`: the fluorescence slope change in experiment [1] is 97.9% (active). The inhibition in experiment [2] stood at 12.9%. The molecule also displayed a score in experiment [3] of 1.22. In experiment [5], the cytochrome c release ratio was 1.02. For the same molecule, the inhibition of aggregation in experiment [6] turned out to be 71.4%.

In the case of `CN1CCC(=C2c3ccccc3Sc3ccccc32)CC1`, the fluorescence slope change in experiment [1] was 107% (active). Moreover, in experiment [2], the inhibition was -31.4%. Besides, the score in experiment [3] was found to be 1.33. Besides, the cytochrome c release ratio in experiment [5] worked out at 1.44. In addition, in experiment [6], the inhibition of aggregation is 88.8%.

For `OCC(O)CN1CCN(c2ccccc2)CC1` (stereo not given), the fluorescence slope change in experiment [1] is 54.1% (active). For the same molecule, the inhibition in experiment [2] is 9.99%. In experiment [3], this molecule displayed a score of 1.44. The molecule further came in with a rescue above control in experiment [4] of 10.9. In experiment [5], the cytochrome c release ratio turned out to be 0.72. This molecule also came in with an inhibition of aggregation in experiment [6] of 68.2%.

Turning to `CN1CCN2c3ccccc3Cc3ccccc3C2C1` (stereo not given), in experiment [1], the fluorescence slope change is 67.1% (active). Moreover, the inhibition in experiment [2] is -9.95%. This molecule showed a score in experiment [3] of 1.13. The rescue above control in experiment [4] came out at 36.1. In experiment [5], the cytochrome c release ratio came out at 0.7. Moreover, the inhibition of aggregation in experiment [6] was 60.7%.

In the case of `CCCCC1(COC(=O)CCC(=O)O)C(=O)N(c2ccccc2)N(c2ccccc2)C1=O`, the fluorescence slope change in experiment [1] is 4.7% (inactive). Further, the inhibition in experiment [2] was 9.48%. In addition, the score in experiment [3] was found to be 1.11. In experiment [4], this molecule yielded a rescue above control of 9.03. In addition, the cytochrome c release ratio in experiment [5] was 1.09. The molecule also yielded an inhibition of aggregation in experiment [6] of 57.1%.

As to `Cc1cc(N)c2ccccc2[n+]1CCCCCCCCCC[n+]1c(C)cc(N)c2ccccc21`, the fluorescence slope change in experiment [1] is 97.9% (active). Besides, the inhibition in experiment [2] is -13.3%. Moreover, the score in experiment [3] turned out to be 0.06. This molecule yielded a rescue above control in experiment [4] of -0.23. Moreover, the cytochrome c release ratio in experiment [5] is 6.78. For the same molecule, the inhibition of aggregation in experiment [6] stood at 43.1%.

For the molecule `CCCCOc1ccc(CC(=O)NO)cc1`, the fluorescence slope change in experiment [1] is 103% (active). Moreover, in experiment [2], the inhibition is -8.34%. The score in experiment [3] amounted to 1.21. Further, the rescue above control in experiment [4] was -4.19. Also, in experiment [5], the cytochrome c release ratio was 1.09. For the same molecule, the inhibition of aggregation in experiment [6] is 43.1%.

Consider `Cc1cc2cc3c(C)cc(=O)oc3c(C)c2o1`, for which the fluorescence slope change in experiment [1] was 18.1% (inactive). Further, in experiment [2], the inhibition is -5.8%. The same molecule displayed a score in experiment [3] of 0.49. Besides, in experiment [5], the cytochrome c release ratio turned out to be 1.2. In experiment [6], this molecule showed an inhibition of aggregation of 74.1%.

Take `CC1=NN(c2ccccc2)C(=O)C1`: the inhibition in experiment [2] was -19.6%. For the same molecule, in experiment [3], the score turned out to be 1.27. For the same molecule, the cytochrome c release ratio in experiment [5] came out at 0.94. Further, in experiment [6], the inhibition of aggregation is 10.2%.

As to `CN1C(C)(C)CCCC1(C)C`, the fluorescence slope change in experiment [1] is 17% (inactive).

As to `C[N+]12CCC(CC1)C(OC(=O)C(O)(c1ccccc1)c1ccccc1)C2` (stereo not given), in experiment [1], the fluorescence slope change is 27.6% (inactive). Further, in experiment [2], the inhibition came out at 10.9%. The score in experiment [3] came to 1.31. Further, the rescue above control in experiment [4] was 14.7. Besides, the cytochrome c release ratio in experiment [5] was determined as 1.79. Further, the inhibition of aggregation in experiment [6] amounted to 73.8%.

For the origin of these results see PubChem BioAssay.
